Whole data set: some 39,000 sequences, median “fluorescence intensity (a.u.)” near 4,300, cut for the highest 2% near 39,000. Only a selection was taken, and the highest values are over-represented in it overall.

In this assay the target is T1, OsSMF1 (Oryza sativa, UniProt Q6ZLB0 1-436).
T1 sequence: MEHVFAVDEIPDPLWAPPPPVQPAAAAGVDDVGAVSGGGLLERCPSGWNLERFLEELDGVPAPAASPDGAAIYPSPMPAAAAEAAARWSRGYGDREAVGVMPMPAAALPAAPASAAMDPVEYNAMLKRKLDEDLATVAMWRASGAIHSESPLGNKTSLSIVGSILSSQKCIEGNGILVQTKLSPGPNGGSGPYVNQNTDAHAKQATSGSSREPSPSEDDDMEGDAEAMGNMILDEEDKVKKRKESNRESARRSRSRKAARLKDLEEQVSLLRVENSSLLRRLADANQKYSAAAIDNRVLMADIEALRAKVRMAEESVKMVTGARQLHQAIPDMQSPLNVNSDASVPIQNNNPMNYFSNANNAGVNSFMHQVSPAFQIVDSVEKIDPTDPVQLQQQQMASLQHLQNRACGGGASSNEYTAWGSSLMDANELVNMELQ
Briefly: protein-binding microarray (RPBM); PBS, 2% BSA, 51.3 ng/ul salmon testes DNA, 50 uM zinc acetate, 200 nM TF, 25 C, 1 h; high values mean tight binding. Conditions: protein: recombinant; tags: N-terminal polyhistidine and DsRed monomer fusion (pET32a); chain copies: 2; label: CyDye5-dUTP incorporated in the synthesized complementary strand; 3' TTTTT single-stranded linker to array surface; dsDNA, one strand shown. The procedure, abridged: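 Ni–NTA purification followed expression in E. coli BL21-CodonPlus of transcription factors fused N-terminally to a polyhistidine tag and DsRed. At 200 nM in PBS with 2% BSA, salmon testes DNA and 50 µM zinc acetate, the protein was incubated for 1 h at 25 °C with a custom Agilent array that had been primer-extended with Cy5-dUTP and blocked with 2% BSA. After washing, the array was read on an Axon 4000B scanner. The binding signal is per-feature fluorescence intensity in arbitrary units.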
As for “TTGAATTGCCATTACAAGCAGAAACTGGGTAGCCCAGCAGCGGAGTCACCTAGTGCAG”, the binding signal is 14600 fluorescence intensity (a.u.).

As to “CGCTCGACTTCTCTTCTCTCATACACGTGTCATTAAATTTCGGAGTCACCTAGTGCAG”, the binding signal was 8480 fluorescence intensity (a.u.).

On to “AACTGCAGCAATATCACTCCCTCCAAATCAGCACATGCATCGGAGTCACCTAGTGCAG”, for which the binding signal was 3560 fluorescence intensity (a.u.).

In the case of “GGATATGTATAACAATGTGGGTCAGCAATATTGAACTATGCGGAGTCACCTAGTGCAG”, the binding signal was 3650 fluorescence intensity (a.u.).

Regarding “GTTGGAGATGCTCTGAGAAACGCATATGTGGATGGTCTTACGGAGTCACCTAGTGCAG”, the binding signal is 48100 fluorescence intensity (a.u.).

Consider “GAGGAAGAACCTTACGCTCAAACGAAACGGAACCAGTAGGCGGAGTCACCTAGTGCAG”, for which the binding signal was 55100 fluorescence intensity (a.u.).

Consider “TTTTACATGATTGGATGACAAAGCCTATTTCGTTTTGTTGCGGAGTCACCTAGTGCAG”, for which the binding signal is 5400 fluorescence intensity (a.u.).

In the case of “CGTGTCATTGTCCAAAATGTCAAAGAAATATGGAACCGGACGGAGTCACCTAGTGCAG”, the binding signal was 15200 fluorescence intensity (a.u.).

Regarding “AATTGGACAATTCATCATAAATTTTGCATGAATGATGACACGGAGTCACCTAGTGCAG”, the binding signal was 3750 fluorescence intensity (a.u.).

Turning to “TTGTCAAATCATGGCGTCATTAGGCTTAAAAGATTCGTCTCGGAGTCACCTAGTGCAG”, the binding signal is 4280 fluorescence intensity (a.u.).

As for “TGGTAACTAAACTGCCATGTCAGGGACAGATCGACCAGTGCGGAGTCACCTAGTGCAG”, the binding signal is 5160 fluorescence intensity (a.u.).

Turning to “CATGCTATGTGCTCAAAGGGCAACGGTCGACGTGTGCCTTCGGAGTCACCTAGTGCAG”, the binding signal is 4110 fluorescence intensity (a.u.).

With “AATCATCCGCCCCAGGCCCCAGCCACGTCGTCCAGATCGCCGGAGTCACCTAGTGCAG”, the binding signal is 6410 fluorescence intensity (a.u.).

As to “CATTATACTGTTCATAAACATGAATATCACAACCTGTTCTCGGAGTCACCTAGTGCAG”, the binding signal is 21100 fluorescence intensity (a.u.).

As for “GCGAGCTCCTGGAGGCGGCGAGGGCGCCGGAGTTCGCGGGCGGAGTCACCTAGTGCAG”, the binding signal is 37200 fluorescence intensity (a.u.).

In the case of “CCCACATGTCGGTCCAATTCTCCCTCCAGCCACTCCCGACCGGAGTCACCTAGTGCAG”, the binding signal was 3220 fluorescence intensity (a.u.).

Turning to “AAACCAAAACCAAACCGAAGCTTCCCCATCTCGCGTGAACCGGAGTCACCTAGTGCAG”, the binding signal was 40800 fluorescence intensity (a.u.).

Regarding “CTCCTCCTCCGGCCACGTCGACGTCGCACCAACCGCCGCCCGGAGTCACCTAGTGCAG”, the binding signal was 14700 fluorescence intensity (a.u.).

With “CAGGCCGGAAACCGGCCGAGCCCACCCATTAGAAAGGACGCGGAGTCACCTAGTGCAG”, the binding signal was 22900 fluorescence intensity (a.u.).

Regarding “GGATCGAAACTTGTGTTAAACACGTCAACTTCATGCATCTCGGAGTCACCTAGTGCAG”, the binding signal is 3310 fluorescence intensity (a.u.).

On to “AGAATCGCTTATATTATGGGACGGACGTAACATATAGAAGCGGAGTCACCTAGTGCAG”, for which the binding signal is 41100 fluorescence intensity (a.u.).

Turning to “TACCACTATCGGAAGTTTTGGTTGTGACGTCCACAATTCCCGGAGTCACCTAGTGCAG”, the binding signal was 3760 fluorescence intensity (a.u.).

In the case of “TTGGAGGGGAAGCTATCGTGTATCCACTGCGGAGCACGGCCGGAGTCACCTAGTGCAG”, the binding signal was 3650 fluorescence intensity (a.u.).

Regarding “GCGGCTCGCCGTCATATGCGACGTGGCATGCACGACGCCGCGGAGTCACCTAGTGCAG”, the binding signal was 14300 fluorescence intensity (a.u.).

For the sequence “ACCTCCTCCACCTCCATGGCTCACCACCACGTACAGCAAACGGAGTCACCTAGTGCAG”, the binding signal was 3360 fluorescence intensity (a.u.).

Turning to “TCAGCAGTAAAGGACAGAAGGCGAAAAGATTTGAGATCTTCGGAGTCACCTAGTGCAG”, the binding signal is 65500 fluorescence intensity (a.u.).

In the case of “ATATCCATATCAAATTAAGCCAGGTTTGTAATTAATAACTCGGAGTCACCTAGTGCAG”, the binding signal was 9630 fluorescence intensity (a.u.).

With “TTGCTGCAGTTCTCGTATGCTTCCTAGTACTATCTGCGTTCGGAGTCACCTAGTGCAG”, the binding signal was 3230 fluorescence intensity (a.u.).

In the case of “TGTTAGTTTTGCATGCACAGAGATGATTAGGCAGTAGCAACGGAGTCACCTAGTGCAG”, the binding signal was 3940 fluorescence intensity (a.u.).

As for “TTTATTATTAGTTTACGTTTAATACTTCTAATTAGTATAACGGAGTCACCTAGTGCAG”, the binding signal was 3240 fluorescence intensity (a.u.).

“ACTTTTCCGTCACATCGTTTTAATTTCTTTAAACTTTTAACGGAGTCACCTAGTGCAG”: the binding signal was 4680 fluorescence intensity (a.u.).

With “TTTCCGCTATCGCGGTGCGCGCGGAAGGCCCCGCTGCGGCCGGAGTCACCTAGTGCAG”, the binding signal is 39200 fluorescence intensity (a.u.).

As for “ACGATCGGTGACGACGAGCGACGACGCGGCATGAAGACGCCGGAGTCACCTAGTGCAG”, the binding signal is 3300 fluorescence intensity (a.u.).

For “ACGAGCCCACGAGGTTGATGACGACGAAGCCGAAGAGTTGCGGAGTCACCTAGTGCAG”, the binding signal is 4660 fluorescence intensity (a.u.).

For “TTATATACTCCCTCTTTCCACGTAAGTTACATTTATTACTCGGAGTCACCTAGTGCAG”, the binding signal is 7340 fluorescence intensity (a.u.).

As for “GCACATCTTCCTTAATTGCCAAAAGAGTAAATTTCACGAACGGAGTCACCTAGTGCAG”, the binding signal is 43300 fluorescence intensity (a.u.).

For “ACCAAACATTACCTAATGCAATCGAACTATCGAAGACATGCGGAGTCACCTAGTGCAG”, the binding signal is 3700 fluorescence intensity (a.u.).

For “TGAAATACTTACAAGTCGATCGAACAACACCTGTCATCATCGGAGTCACCTAGTGCAG”, the binding signal was 4160 fluorescence intensity (a.u.).

For “TATGGATGGGTTTTATTAATAGTCTACGTTTAATATTTATCGGAGTCACCTAGTGCAG”, the binding signal is 4490 fluorescence intensity (a.u.).

On to “CACCTTCTTCAAGCTCCCTCCTCTGAAGCCTCTTCTTCTTCGGAGTCACCTAGTGCAG”, for which the binding signal is 34900 fluorescence intensity (a.u.).

In the case of “GCTTCGTGGGCCTCTCACTTGAGTCACTGGCACTCCATTCCGGAGTCACCTAGTGCAG”, the binding signal was 3570 fluorescence intensity (a.u.).

Regarding “GCGCTTGCGCCTGACCGCCGCGTGACGACATGTTGTCACCCGGAGTCACCTAGTGCAG”, the binding signal was 6800 fluorescence intensity (a.u.).

These data come from publication PMC7819943, “Rice protein-binding microarrays: a tool to detect cis-acting elements near promoter regions in rice”.
